Screens (PubChem BioAssay)
DRD3 antagonist = antagonists of human D3 dopamine receptor | P35462 | D3R cells, DiscoveRx beta-arrestin luminescence, antagonist mode; active compounds read low | max response, negative = inhibition, % | actives 2.5% (n = 360,000) | AID 652054; in the data active = max response below about -50%; inconclusive = no clear call, values can overlap the other calls
Target sequence (P35462 whole entry, looked up): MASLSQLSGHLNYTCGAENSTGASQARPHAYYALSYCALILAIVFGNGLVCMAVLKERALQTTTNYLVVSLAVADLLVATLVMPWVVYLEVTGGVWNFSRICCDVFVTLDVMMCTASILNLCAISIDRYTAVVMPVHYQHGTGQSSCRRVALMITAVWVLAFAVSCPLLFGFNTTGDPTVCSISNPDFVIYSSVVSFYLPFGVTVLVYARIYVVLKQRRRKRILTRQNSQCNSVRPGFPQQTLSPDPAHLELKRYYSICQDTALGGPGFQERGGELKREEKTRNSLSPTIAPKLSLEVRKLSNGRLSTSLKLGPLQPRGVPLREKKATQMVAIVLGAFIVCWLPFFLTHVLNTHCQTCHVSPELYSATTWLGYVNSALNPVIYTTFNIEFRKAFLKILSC
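Cells plated overnight at 1500 cells/well, then exposed to library compounds with dopamine controls for 90 minutes at 37 degrees C. DiscoveRx reagent added for 30–60 minutes at room temperature; luminescence read, quantitative HTS format.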
TDP1 cell CPT = DT40-hTDP1 cell growth loss with CPT. chicken DT40 Tdp1-/-;hTDP1 cells + 20 nM CPT, ATP luminescence, 48 h. Potency, µM (titrated, usually from 46.2 µM), most hits filed as inhibitors. actives 12% (n = 420,000); note: nearly all actives have a fitted effect of over 55% in size
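Cell growth measured by CellTiter-Glo luminescence after a minimum 48 h, 37 C compound exposure with 20 nM CPT in Tdp1-knockout DT40 cells stably expressing hTDP1, seeded 400/well; qHTS titration format.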
IL-1B inflam inh = inhibitors of inflammasome signaling (IL-1 beta secretion) | activity change, % at 57.5 µM | THP-1 LPS/ATP IL-1B secretion, AlphaLISA, 16 h; active compounds read low | AID 743279 | actives 4.7% (n = 360,000); in the data active = activity change below about -50%; inconclusive = mostly about -30% to -49%
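Secreted IL-1B measured by AlphaLISA bead assay after 16 h compound exposure of THP-1 cells; compounds (final up to 57.5 uM) added 1 h before LPS (250 ng/mL) and ATP (1.25 mM) stimulation; lower signal means less secretion.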
DRD3 agonist = agonists of human D3 dopamine receptor | D3R DiscoveRx beta-arrestin cells, luminescence, 90 min | P35462 | actives 0.58% (n = 410,000) | AID 652048 | max activation, %; in the data active = max activation above about 30%
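Agonist mode: compounds and dopamine controls were applied to plated cells for 90 min at 37 degrees C after an overnight attachment at 1500 cells/well. Luminescent read-out followed 30 - 60 minutes at room temperature with DiscoveRx detection reagent.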
DT40 TDP1 no CPT = qHTS for Inhibitors of human tyrosyl-DNA phosphodiesterase 1 (TDP1): qHTS in cells in absence of CPT; DT40 Tdp1-/- hTDP1 cells, no CPT, ATP luminescence, 48 h; Potency, µM (titrated, usually from 46.2 µM), hits mostly inhibitors; actives 15% (n = 420,000); AID 686978, 2013; note: nearly all actives have a fitted effect of over 55% in size
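Cells were dispensed at 400 per well, compounds added by pin tool, plates incubated ≥48 hr at 37 °C, then CellTiter-Glo added for 30 min at room temperature before luminescence reading. Line: DT40 Tdp1-/- complemented with hTDP1; camptothecin omitted.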
ClpP mod = qHTS Assay for Activators of ClpP; purified B. subtilis ClpP, FRET peptide cleavage, 20 min; Potency, µM (series often up to 57.5 µM); actives 1.9% (n = 340,000); AID 651965, 2013; active = well fitted falling curve with a large enough effect; inconclusive = small, poorly fitted or top-dose-only effect; inactive = no such curve, though single readings can be large or run the other way; note: the source files actives as falling curves though it sought activators and does not explain the sign; nearly all actives have a fitted effect of over 65% in size
Target sequence (P80244 whole entry, looked up): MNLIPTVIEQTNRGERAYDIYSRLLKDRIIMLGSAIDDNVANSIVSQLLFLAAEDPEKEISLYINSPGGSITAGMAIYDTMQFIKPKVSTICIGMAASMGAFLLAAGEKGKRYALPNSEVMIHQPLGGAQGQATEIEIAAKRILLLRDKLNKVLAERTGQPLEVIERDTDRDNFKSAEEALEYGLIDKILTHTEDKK
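FRET quenching reversal measured ClpP activation: 10 microg/mL B. subtilis ClpP at pH 8 with the FRET-FV decapeptide, read at 430 nm after 320 nm excitation. The 20-min minus 0-min signal was scaled between DMSO/no-enzyme wells and ADEP (5.8 microM final).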
Numbers stand for hits; . = inactive; ? = inconclusive; / = no result shown; ! = not confirmed by another sample. In the library only some 21% were active in any assay of this set; here they are far more common. Unless noted, calls come from the whole dose curve; as a rule, active = well fitted inhibition curve with a large enough effect; inconclusive = small, poorly fitted or top-dose-only effect; inactive = flat fitted curve, though single readings scatter.

SMILES | DRD3 antagonist | TDP1 cell CPT | IL-1B inflam inh | DRD3 agonist | DT40 TDP1 no CPT | ClpP mod
COc1ccc([N+](=O)[O-])cc1NC(=O)C1C2C=CC(C2)C1C(=O)O (stereo not drawn) | . | . | . | . | . | /
Cc1cccc(Nc2cc(C)nc3nc(Cc4ccc(Cl)cc4)nn23)c1 | / | 21µM | / | . | ? | .
CC(C)COc1ccc(CC(=O)NO)cc1 | / | 8.9µM | / | / | ? | .
COC(=O)N/N=C/c1cc(Cl)cc(Cl)c1OCc1ccccc1F | . | ? | . | . | 18µM | .
CCCCCCN1CCN(C2CN(CCc3ccccc3)S(=O)(=O)C2)CC1 (stereo not drawn) | ? | ? | . | . | 16µM | .
Nc1ncnc2c1ncn2[C@@H]1O[C@H](CNCC#Cc2ccccc2)[C@@H](O)[C@H]1O | . | ? | ? | . | ? | .
CC(=O)C(=Cc1ccc(Cl)cc1)C(=O)c1ccccc1 | ? | 18µM | -108 | . | 18µM | .
Cc1ccccc1C(=O)N1CCC(C(=O)Nc2ccc(S(=O)(=O)N3CCCCC3)cc2)CC1 | . | 16µM | . | . | 12µM | .
OCC[C@@H]1C[C@H](O)[C@@H](O)[C@@]2(CCCc3ccccc3O2)O1 | . | . | . | . | . | .
COc1cccc(NC(=O)NC2CCN(CC(=O)Nc3ccccc3[N+](=O)[O-])CC2)c1 | . | ? | . | . | ? | /
CCOc1ccc(NC(=O)c2cc(=O)c3cc(CC)ccc3o2)cc1 | / | . | / | . | . | .
O=C(NCC(c1cccnc1)N1CCN(c2ccccc2F)CC1)c1ccco1 (stereo not drawn) | . | ? | . | . | 23µM | .
CC(=O)c1ccc(N2CCN(CC(O)COC(c3ccccc3)c3ccccc3)CC2)cc1 (stereo not drawn) | -69 | ? | ? | . | ? | /
O=C1OC(COCC#Cc2ccccc2)CN1c1ccccc1 (stereo not drawn) | . | ? | . | . | ? | .
COc1cc(/C=C/C(=O)O)ccc1OS(=O)(=O)c1c(C)cc(C)cc1C | . | . | . | . | . | .
COc1ccc(OC)c(CNS(=O)(=O)c2ccc(-c3cc(C(F)(F)F)on3)s2)c1 | / | 8.2µM | / | . | 8.2µM | .
O=C(c1ccc2c3c(cccc13)CC2)C1CCCN(C(=O)c2ccc[n+]([O-])c2)C1 (stereo not drawn) | . | . | . | . | . | .
O=CC(=O)c1ccccc1 | . | ? | . | . | 16µM | .
O=C(c1ccc(Cl)c(S(=O)(=O)NCc2ccccc2)c1)N1CCN(c2ccccn2)CC1 | -71 | ? | . | . | ? | .
C=CCn1c(-c2ccccc2)c[nH]c1=S | -67.7 | 25.9µM | . | . | ? | ?
CCOC(=O)c1cc(OC(=O)c2ccc(C)cc2)n(-c2ccccc2)n1 | / | / | / | . | / | .
O=C(/C=C/c1ccc(O)cc1)c1ccccc1O | / | 26µM | / | / | 15µM | /
COc1cccc(/C=N/n2c(-c3n[nH]c4c3CCC4)n[nH]c2=S)c1OC | . | . | / | . | . | /
O=C(/C=C/c1ccc(OCc2ccccc2)cc1)c1cccs1 | / | . | / | / | . | /
CCN(c1ccc(NC(=O)COC(=O)C2CCN(c3ccc(C(F)(F)F)cn3)CC2)cc1)C(C)C | . | ? | . | . | ? | .
SMILES | DRD3 antagonist | TDP1 cell CPT | IL-1B inflam inh | DRD3 agonist | DT40 TDP1 no CPT | ClpP mod
CCN(CC(=O)Nc1ccccc1C(F)(F)F)C(=O)CCc1c(C)[nH]c(=O)c(C#N)c1C | . | . | . | . | . | /
CCN(CC)S(=O)(=O)c1ccc(/C=C/C(=O)Nc2ccc(F)cc2F)cc1 | . | ? | . | . | 13µM | .
COC(=O)[C@]1(C)N[C@H](CN(C)S(=O)(=O)c2ccc(OC(F)(F)F)cc2)[C@@H]2C(=O)N(Cc3ccccc3)C(=O)[C@@H]21 | . | . | . | . | . | .
COc1cccc(NC(=O)CSC2=Nc3ccccc3C3=NC(CCC(=O)NC4CCCCC4)C(=O)N23)c1 (stereo not drawn) | / | ? | / | . | ? | .
N#Cc1cccc(C(c2nnnn2CCc2ccccc2)N2CCN(C3CCCCC3)CC2)c1 (stereo not drawn) | . | ? | ? | . | 18µM | .
CC(=O)N(C(C)=O)n1c(/C=C/c2ccc([N+](=O)[O-])cc2)nc2ccccc2c1=O | . | ? | . | . | ? | /
Cc1cc(S(=O)(=O)N2CCN=C2c2ccccc2)c(C)cc1Cl | . | . | . | . | ? | .
Cc1ccc(-c2nnc(SCC(=O)NC3CCCC3)n2C)cc1 | . | . | . | . | . | /
CN(N)c1nc(-c2ccccc2)nnc1C(F)(F)F | . | . | . | . | . | .
CCCCn1c(SCC(=O)Nc2ccc3c(c2)OCO3)nc2c1c(=O)n(C)c(=O)n2C | . | 16µM | . | . | ? | .
N#C/C(=C(/O)c1cc2ccccc2o1)c1nc2ccccc2s1 | . | ? | . | . | 13µM | .
CCOc1ccc(S(=O)(=O)NCCc2sc3nc(-c4ccc(F)cc4)nn3c2C)cc1 | / | ? | / | . | 14.6µM | .
O=C(NC1CCCCC1)C(C1CC1)n1c(=O)c(-c2ccccc2)nc2ccccc21 (stereo not drawn) | . | ? | . | . | 16µM | .
CN(C)C(=O)CSc1cccc2cccnc12 | ? | 4.61µM | . | . | 4.61µM | 20µM
O=C(CSc1ccc(Br)cc1)Nc1cccc(S(=O)(=O)N2CCOCC2)c1 | . | ? | ? | . | ? | .
CCOCc1c(C(=O)Nc2cc(OCC)c(N3CCOCC3)cc2OCC)oc2ccccc12 | . | ? | . | . | ? | /
CC(=O)c1nn(-c2cccc(Br)c2)cc1C(=O)c1ccco1 | . | . | . | . | . | .
CC(=O)SC[C@@H](C)C(=O)N1CCC[C@H]1C(=O)N[C@@H](Cc1ccccc1)C(=O)O | / | . | / | . | . | /
CCO[C@H](Cc1ccc(OCCc2ccc(OS(C)(=O)=O)cc2)cc1)C(=O)O | / | . | / | . | . | /
Cc1c(C(=O)NCc2cccc([N+](=O)[O-])c2)sc(=O)n1Cc1ccc(F)cc1 | . | 16µM | ? | . | ? | .
Cc1ccc(S(=O)(=O)c2nc(-c3ccccc3)oc2SCC(=O)NC2CCCCC2)cc1 | / | . | / | 64 | . | .
CC1(C)Nc2ccccc2C(=O)N1c1ccccc1 | . | . | . | . | . | /
CCOC(=O)N1CCN(C(=O)c2cn(C)c(=O)c3c2c2ccccc2n3C)CC1 | . | ? | . | . | 25µM | 14µM
